From PubChem BioAssay
DRD3 antagonist: antagonists of human D3 dopamine receptor | D3R cells, DiscoveRx beta-arrestin luminescence, antagonist mode; stronger effect = lower value | max response, negative = inhibition, % | 360,000 compounds, 2.5% hits; in the data active means max response below about -50%; inconclusive means no clear call, values can overlap the other calls
Target sequence (P35462 whole entry, looked up): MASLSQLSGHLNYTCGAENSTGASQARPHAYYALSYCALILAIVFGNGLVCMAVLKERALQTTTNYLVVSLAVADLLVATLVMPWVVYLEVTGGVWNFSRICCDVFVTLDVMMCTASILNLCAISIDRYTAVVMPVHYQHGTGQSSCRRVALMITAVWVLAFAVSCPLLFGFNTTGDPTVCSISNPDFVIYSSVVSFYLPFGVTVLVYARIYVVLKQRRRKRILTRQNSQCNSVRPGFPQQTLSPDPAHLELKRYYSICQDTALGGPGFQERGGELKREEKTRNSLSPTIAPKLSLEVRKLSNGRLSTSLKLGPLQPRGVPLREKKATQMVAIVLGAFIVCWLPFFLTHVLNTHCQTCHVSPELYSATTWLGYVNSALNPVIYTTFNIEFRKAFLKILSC
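Cells expressing the human receptor were seeded at 1500 cells/well, incubated overnight at 37 degrees C in 5% CO2, then exposed to library compounds with dopamine controls for 90 minutes at 37 degrees C before luminescent detection.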
HepG2 viability: HepG2 cytotoxicity, counter-screen for TGF-b inhibitors. HepG2 CAGA-GFP viability, ATP luminescence, 18 h. Potency, µM (series often up to 46.1 µM), hits mostly cytotoxic. 410,000 compounds, 0.76% hits
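CellTiter-Glo luminescence gave cytotoxicity after 18 hours at 37 degrees C. The cells were HepG2 CAGA-GFP in 1% FBS DMEM, stimulated with 500 pg/mL TGF-beta after compound addition. %Activity was normalised to no-cell wells (complete cell-killing) and DMSO (no toxicity), and curves were fitted and classified.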
TGFb inhibitor: blocks TGF-b signaling | HepG2 CAGA-GFP TGF-b/SMAD3 reporter, GFP fluorescence, 18 h; TGF-beta stimulated, 500 pg/mL final | Potency, µM (series often up to 46.1 µM), usual class: inhibitors | 410,000 compounds, 1.2% hits | AID 588855; further: nearly all actives have a fitted effect of over 65% in size
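Smad-responsive CAGA-GFP expression was quantified in HEPG2 cells exposed to compounds and 500 pg/mL final TGF-beta for 18 h at 37 degrees C; unstimulated wells defined full inhibition.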
ATXN2 expr inh: inhibitors of ATXN2 expression | HEK-293 ATXN2-luciferase reporter, luminescence, 24 h | 360,000 compounds, 0.72% hits | Potency, µM (series often up to 57 µM), hits mostly inhibitors; further: nearly all actives have a fitted effect of over 55% in size
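ATXN2-luciferase reporter cells (luciferase flanked by upstream and downstream ATXN2 gene portions) were treated 24 h at 37 °C with compounds at up to 57 uM. SteadyGlo luminescence gave expression; GF-AFC fluorescence gave viability.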
S2 tox: viability counter-screen for ATXN expression inhibitors. S2 cells (HEK-293 line with an ATXN2-luciferase reporter) viability, CellTiter-Fluor protease fluorescence, 24 h. Potency, µM (highest dose often 56.7 µM), most hits filed as cytotoxic. 400,000 compounds, 0.49% hits. AID 651635; further: nearly all actives have a fitted effect of over 40% in size
DRD3 agonist: D3 dopamine receptor (human) agonism | P35462 | D3R DiscoveRx beta-arrestin cells, luminescence, 90 min | max activation, % | 410,000 compounds, 0.58% hits | AID 652048; in the data active means max activation above about 30%
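Agonist mode: compounds and dopamine controls were applied to plated cells for 90 min at 37 degrees C after an overnight attachment at 1500 cells/well. Luminescent read-out followed 30 - 60 minutes at room temperature with DiscoveRx detection reagent.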
Hits are given with their value; – = inactive; ? = inconclusive; · = no result given; ! = a repeat was not active. Compounds with a hit are over-represented: about 4.7% of the library has one in this group of screens. Unless noted, the call rests on the fitted dose curve; in most records, active means well fitted curve in the direction sought with a large enough effect; inconclusive means small, poorly fitted or top-dose-only effect, or another doubt; inactive means no such curve, though single readings can be large; an effect the other way counts as inactive or inconclusive.

SMILES	DRD3 antagonist	HepG2 viability	TGFb inhibitor	ATXN2 expr inh	S2 tox	DRD3 agonist
Nc1nc(N2CCN(C(=O)c3ccco3)CC2)nc2ccccc12	–	–	–	–	–	–
Cc1ccc(C(C)(C)C)cc1S(=O)(=O)Nc1cccc(C(=O)N2CCN(c3ccccn3)CC2)c1	–	–	28µM	–	–	–
C=CC[C@@H](CC(=O)N[C@H](CO)Cc1ccccc1)C(=O)N[C@H](COC(=O)[C@H](CC=C)CC(=O)OC(C)(C)C)Cc1c[nH]c2ccccc12	–	–	16µM	?	28µM	–
CCc1ccccc1Nc1cc(C(=O)NCCCN(C)C2CCCCC2)c2ccccc2n1	·	–	?	?	16µM	–
Cc1ccc2nc(/C(C#N)=C\c3ccc(N4CCOCC4)o3)[nH]c2c1	–	–	–	–	–	–
CCn1c(=O)n(CC)c2cc(N3CCCCC3)c(NC(=O)Nc3cc(Cl)ccc3OC)cc21	·	–	–	–	–	–
COc1cc2ccccc2cc1C(=O)N1CCN(c2nc3c(F)cccc3s2)CC1	·	–	–	·	·	–
COc1ccc(C(CNC(=O)c2ccc(C)o2)N2CCOCC2)cc1 (stereo unspecified)	–	–	–	–	–	–
CCN(Cc1ccccc1)C(=O)C1CCN(S(=O)(=O)c2ccc3c(c2)CCCN3C(C)=O)CC1	·	–	?	–	–	–
O=C1C(=O)c2ccccc2C(O)=C1CCCCl	–	2µM	2.5µM	25µM	·	–
O=C(CSc1nc2ccccc2[nH]1)c1c[nH]c2ccccc12	-56	–	–	–	–	–
C=C1C(=O)[C@@]23[C@H](O)C[C@@H]4C(C)(C)CC[C@H](O)[C@@]4(C)[C@@H]2CC[C@@H]1[C@H]3O	-57	8.9µM	0.89µM	?	7.9µM	–
COc1ccc(S(=O)(=O)NCCS(=O)(=O)N2CCN(c3ccccc3)CC2)cc1OC	·	–	–	·	·	–
CCc1c2c(nc3ccc4c(c13)OCCO4)-c1nc3ccccc3c(=O)n1C2	·	–	–	·	·	·
Cc1ccc(NC(=O)[C@@H](C)NC(=O)[C@@H]2Cc3ccccc3CN2)cc1	–	–	–	·	–	–
CN(CCOc1ccccc1)C(=O)c1ccc2c(c1)OCO2	–	–	–	–	–	–
COC(=O)C1(Cc2cc(-c3ccc(OC)cc3OC)no2)CCN(C(=O)OC(C)(C)C)CC1	–	–	?	–	?	77.1
C=CCN=C1NN=C(c2cc(C)n(CC=C)c2C)CS1	–	–	–	26.7µM	–	–
CC(NC(=O)COC(=O)c1cc(NS(=O)(=O)c2ccc(Cl)c([N+](=O)[O-])c2)ccc1O)C1CC2CCC1C2 (stereo unspecified)	-61	–	?	–	–	–
O=C1c2cccc3c([N+](=O)[O-])ccc(c23)C(=O)N1c1ccccn1	-99.8	–	–	14.1µM	·	–
COc1cc(S(=O)(=O)N2CCC(O)(c3cccc(C(F)(F)F)c3)CC2)ccc1-n1cnnn1	-82.1	–	–	–	–	–
Cc1ccc(NC(=O)c2ccc3c(O)c(S(=O)(=O)c4ccccc4)c(=O)[nH]c3c2)cc1Cl	·	–	–	–	–	–
CC(C)(C)NCC(O)CSc1nc(-c2ccc(C(N)=O)s2)cs1 (stereo unspecified)	·	·	·	·	·	–
CCOC(=O)c1ccc(N2C(=O)c3[nH]nc(-c4ccccc4)c3C2c2cccs2)cc1 (stereo unspecified)	·	–	7.1µM	·	·	–
COc1ccc(CNCC(O)(c2ccccc2)c2ccc(Cl)cc2)cc1 (stereo unspecified)	?	15.8µM	?	?	–	–
SMILES	DRD3 antagonist	HepG2 viability	TGFb inhibitor	ATXN2 expr inh	S2 tox	DRD3 agonist
Fc1ccccc1N1CCN(CC2CC3C=CC2C3)CC1 (stereo unspecified)	-71.2	–	–	–	–	–
CCN1CCCC1CNC(=O)c1cc2c(-c3cccc(OC)c3)nn(C)c2s1 (stereo unspecified)	-72	–	–	–	?	–
CNCC(=O)c1c[nH]c2ccccc12	·	–	–	·	·	·
O=C(c1cccnc1)C1CCCN(Cc2ccc3c(c2)CN(C(=O)c2cn4ccccc4n2)CCO3)C1 (stereo unspecified)	·	·	·	·	–	·
Oc1ccccc1C=NNC(=S)NC1CC2C=CC1C2 (stereo unspecified)	–	–	?	·	?	–
Cc1cc(C)nc(S[C@H]2C[C@@H](C(=O)N3CCN(c4ccccc4F)CC3)N(Cc3ccccc3C(F)(F)F)C2)n1	·	·	·	·	–	·
OC(COc1ccc2ccccc2c1)CN1CCN(c2ccc(F)cc2)CC1 (stereo unspecified)	–	–	?	–	–	–
COc1ccc(OC)c(NC(=O)c2c(NCc3ccc(OC)c(OC)c3)sc3c2CCC3)c1	·	–	–	?	·	–
Cc1ccccc1N1CCN(Cc2ccc(Br)o2)CC1	-58	–	–	–	–	–
CC(C)c1nnc(N2C(=O)c3oc4ccccc4c(=O)c3C2c2cccc(O)c2)s1 (stereo unspecified)	·	–	?	–	–	–
O=C(CN1CCN(c2ccccc2F)CC1)c1ccc2cc[nH]c2c1	-63	–	–	–	–	–
CN(C)CCCN(C(=O)CCOc1ccccc1)c1nc2c(F)cccc2s1	-98.8	11.2µM	?	–	·	–
CC(C)(C)c1cc(NC(=O)Nc2ccc(-c3cn4c(n3)sc3cc(OCCN5CCOCC5)ccc34)cc2)no1	·	·	·	–	·	·
CC1C2CC(C(CN(C)C)/C2=N/O)C1(C)C (stereo unspecified)	–	–	–	–	–	–
Cc1ccc(C(=O)Nc2cccc(N(C)S(C)(=O)=O)c2)cc1S(=O)(=O)Nc1ccccc1	–	–	–	–	–	44
Cc1ccc(Cl)cc1NC(=O)NCCN1CCCCC1	-67	–	–	–	–	–
C=CCc1ccccc1OCC(O)CN1CCN(CCN2C(=O)c3cccc4cccc(c34)C2=O)CC1 (stereo unspecified)	–	–	14.1µM	28.2µM	?	–
Cc1cnc(-n2ncc(C(=O)NC(C)(C)CO)c2-c2cccs2)nc1-c1ccc(F)cc1	·	·	·	·	–	·
C=CCn1c(SCC(=O)Nc2ccc3c(c2)OCO3)nnc1-c1ccccc1	–	–	–	–	–	–
O=C(COC(=O)Cn1[nH]c(=O)c2ccccc2c1=O)NNC(=O)c1ccc(Br)cc1	-118	–	–	–	–	–
